Measurements taken from the supplement of paper PMC10849652.
Of roughly 7,900 targets only a part is listed; those with a hit were picked by preference. About 0.6% of all pairs of compound and target were hits. Values without a mark were called inactive.

Tests used:
Experiment in all cases: log2 fold change, soluble protein after heating vs DMSO (PISA); higher = thermal stabilisation; K562 cells, 10 uM, 30 min; active = over 0.2 and 3.5 SD of the protein, either way, in both replicates (recomputed)
[1] = compound: CC1=C(C=C(C=C1)NC(=O)C2=CC(=CC=C2)C(C)(C)C#N)NC3=CC4=C(C=C3)N=CN(C4=O)C
Method in brief: (§1)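 K562 cells at 2×10^6 cells/mL were treated for 30 min with 10 μM compound, and aliquots were heated for 3 min over 48°C-58°C before pooling. Extraction used PBS with 0.5% NP-40 at 4°C, and soluble protein was the supernatant after 21,000xg for 90 min, measured by TMTpro 16plex LC-MS/MS with channel sums equalised. Thermal stability values, relative to control samples and from duplicates, are log2 fold changes.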

[2] = compound: CC1=C(C=C(C=C1)NC(=O)C2=CC(=CC=C2)N(C)C)NC(=O)C3=CC=C(C=C3)O
Method in brief: as §1

[3] = compound: CC1=CC=C(C=C1)SC2=C3C=C(SC3=CN=C2)C(=O)N
Method in brief: as §1

[4] = compound: CC1=NC(=CC=C1)C2=C(N=C(N2)C(C)(C)C)C3=CC4=NC=CN=C4C=C3
Method in brief: as §1

[5] = compound: CCCCN(Cc1ccc(C(=O)NO)cc1)C(=O)Nc1ccccc1 [Nexturastat A]
Method in brief: as §1

[6] = compound: CCCS(=O)(=O)Nc1ccc(F)c(C(=O)c2c[nH]c3ncc(-c4ccc(Cl)cc4)cc23)c1F [vemurafenib]
Method in brief: as §1

[7] = compound: CCCS(=O)(=O)Nc1ccc(F)c(C(=O)c2c[nH]c3ncc(Cl)cc23)c1F
Method in brief: as §1

[8] = compound: CCCc1cc(C)[nH]c(=O)c1CNC(=O)c1cc(-c2ccnc(N3CCN(C)CC3)c2)cc2c1cnn2C(C)C
Method in brief: as §1

[9] = compound: CCN(CC)Cc1ccc2cc(COC(=O)Nc3ccc(C(=O)NO)cc3)ccc2c1 [givinostat]
Method in brief: as §1

[10] = compound: CCN(CCCOc1ccc2c(Nc3cc(CC(=O)Nc4cccc(F)c4)[nH]n3)ncnc2c1)CCOP(=O)(O)O [barasertib]
Method in brief: as §1

UniProt Q15796, sequence (Q15796 whole entry, looked up): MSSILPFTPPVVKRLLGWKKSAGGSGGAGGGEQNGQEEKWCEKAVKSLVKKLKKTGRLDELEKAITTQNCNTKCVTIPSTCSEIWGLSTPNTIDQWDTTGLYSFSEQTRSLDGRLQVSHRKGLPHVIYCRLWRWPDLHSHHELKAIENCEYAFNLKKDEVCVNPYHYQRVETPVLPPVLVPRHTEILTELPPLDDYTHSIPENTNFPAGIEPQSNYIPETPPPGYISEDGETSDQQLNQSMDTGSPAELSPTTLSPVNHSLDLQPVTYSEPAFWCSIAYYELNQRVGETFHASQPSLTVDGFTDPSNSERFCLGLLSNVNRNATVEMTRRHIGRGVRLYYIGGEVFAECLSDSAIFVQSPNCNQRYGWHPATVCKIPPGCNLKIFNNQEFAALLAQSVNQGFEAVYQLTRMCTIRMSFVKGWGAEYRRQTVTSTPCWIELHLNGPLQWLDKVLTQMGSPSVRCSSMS
UniProt P04183, sequence (P04183 whole entry, looked up): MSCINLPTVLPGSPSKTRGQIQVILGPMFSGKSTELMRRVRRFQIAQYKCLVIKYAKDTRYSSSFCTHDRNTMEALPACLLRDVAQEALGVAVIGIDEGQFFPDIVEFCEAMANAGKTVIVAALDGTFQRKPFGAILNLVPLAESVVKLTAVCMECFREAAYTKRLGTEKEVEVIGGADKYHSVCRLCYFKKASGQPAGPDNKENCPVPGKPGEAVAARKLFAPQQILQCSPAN
UniProt Q9H254, sequence (Q9H254 whole entry, looked up): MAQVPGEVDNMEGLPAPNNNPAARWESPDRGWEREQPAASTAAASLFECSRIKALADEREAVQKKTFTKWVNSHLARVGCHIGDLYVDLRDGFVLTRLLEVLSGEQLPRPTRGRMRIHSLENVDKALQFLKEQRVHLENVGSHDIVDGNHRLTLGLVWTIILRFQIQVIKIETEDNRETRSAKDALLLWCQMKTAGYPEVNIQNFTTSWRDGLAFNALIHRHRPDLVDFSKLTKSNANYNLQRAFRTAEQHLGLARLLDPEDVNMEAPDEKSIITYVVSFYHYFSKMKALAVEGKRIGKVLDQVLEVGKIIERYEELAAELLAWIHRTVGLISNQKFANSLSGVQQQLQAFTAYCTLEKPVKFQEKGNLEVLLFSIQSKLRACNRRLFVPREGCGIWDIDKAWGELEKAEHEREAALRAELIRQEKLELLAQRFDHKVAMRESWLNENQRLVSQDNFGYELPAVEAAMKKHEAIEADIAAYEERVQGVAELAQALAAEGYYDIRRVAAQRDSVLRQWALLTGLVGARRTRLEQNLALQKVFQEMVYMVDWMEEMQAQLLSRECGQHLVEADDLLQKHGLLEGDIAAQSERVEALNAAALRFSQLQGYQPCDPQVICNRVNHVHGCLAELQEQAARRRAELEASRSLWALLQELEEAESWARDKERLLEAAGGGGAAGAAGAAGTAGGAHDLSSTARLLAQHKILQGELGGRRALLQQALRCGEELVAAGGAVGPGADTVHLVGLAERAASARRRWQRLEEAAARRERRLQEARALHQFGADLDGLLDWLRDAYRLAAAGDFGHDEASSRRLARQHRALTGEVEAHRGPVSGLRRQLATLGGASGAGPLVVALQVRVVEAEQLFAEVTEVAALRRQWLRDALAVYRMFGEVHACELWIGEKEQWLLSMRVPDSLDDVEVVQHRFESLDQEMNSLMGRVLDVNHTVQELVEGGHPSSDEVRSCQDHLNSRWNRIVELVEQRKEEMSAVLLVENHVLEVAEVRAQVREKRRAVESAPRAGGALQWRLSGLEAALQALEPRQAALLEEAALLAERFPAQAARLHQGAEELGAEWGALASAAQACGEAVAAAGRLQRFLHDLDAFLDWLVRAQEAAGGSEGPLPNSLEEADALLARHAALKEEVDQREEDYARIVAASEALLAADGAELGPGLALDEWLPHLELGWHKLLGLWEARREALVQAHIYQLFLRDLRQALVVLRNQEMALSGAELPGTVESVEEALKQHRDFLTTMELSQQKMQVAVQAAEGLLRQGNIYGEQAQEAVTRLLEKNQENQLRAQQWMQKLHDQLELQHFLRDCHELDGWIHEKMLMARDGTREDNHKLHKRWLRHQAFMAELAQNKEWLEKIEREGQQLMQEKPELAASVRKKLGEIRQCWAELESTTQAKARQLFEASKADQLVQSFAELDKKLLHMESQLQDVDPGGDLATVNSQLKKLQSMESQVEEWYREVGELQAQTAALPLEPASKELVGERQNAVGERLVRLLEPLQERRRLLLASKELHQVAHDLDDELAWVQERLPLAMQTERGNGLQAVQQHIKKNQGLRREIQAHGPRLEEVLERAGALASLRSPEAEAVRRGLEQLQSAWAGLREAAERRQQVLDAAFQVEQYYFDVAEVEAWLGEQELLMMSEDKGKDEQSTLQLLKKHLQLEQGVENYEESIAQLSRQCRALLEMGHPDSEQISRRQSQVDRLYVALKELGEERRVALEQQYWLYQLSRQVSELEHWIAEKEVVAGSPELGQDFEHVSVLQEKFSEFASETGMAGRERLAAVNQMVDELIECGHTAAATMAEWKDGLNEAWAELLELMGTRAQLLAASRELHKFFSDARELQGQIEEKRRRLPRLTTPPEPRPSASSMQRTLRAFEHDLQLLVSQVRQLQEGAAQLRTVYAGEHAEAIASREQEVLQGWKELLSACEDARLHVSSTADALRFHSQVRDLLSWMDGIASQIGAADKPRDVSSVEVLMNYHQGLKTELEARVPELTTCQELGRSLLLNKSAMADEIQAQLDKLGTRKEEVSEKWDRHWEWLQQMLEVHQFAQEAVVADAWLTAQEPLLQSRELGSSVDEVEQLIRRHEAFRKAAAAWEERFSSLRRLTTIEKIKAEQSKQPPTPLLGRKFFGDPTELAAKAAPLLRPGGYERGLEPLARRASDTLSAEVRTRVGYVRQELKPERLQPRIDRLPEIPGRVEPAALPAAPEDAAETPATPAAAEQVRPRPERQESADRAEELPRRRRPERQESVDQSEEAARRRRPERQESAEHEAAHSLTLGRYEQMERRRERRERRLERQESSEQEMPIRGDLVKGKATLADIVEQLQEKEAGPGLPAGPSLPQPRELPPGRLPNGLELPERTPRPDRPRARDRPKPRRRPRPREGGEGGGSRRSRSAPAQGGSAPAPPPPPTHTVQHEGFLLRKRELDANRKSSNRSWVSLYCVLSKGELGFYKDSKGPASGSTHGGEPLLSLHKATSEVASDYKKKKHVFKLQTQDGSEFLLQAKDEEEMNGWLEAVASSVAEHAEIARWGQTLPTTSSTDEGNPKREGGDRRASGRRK
UniProt Q16385, sequence (Q16385 whole entry, looked up): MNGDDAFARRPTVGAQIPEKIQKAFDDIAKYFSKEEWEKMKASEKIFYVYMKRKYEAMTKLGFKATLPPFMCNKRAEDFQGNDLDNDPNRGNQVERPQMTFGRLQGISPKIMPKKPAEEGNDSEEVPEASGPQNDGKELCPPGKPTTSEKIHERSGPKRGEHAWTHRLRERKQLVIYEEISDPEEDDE
UniProt Q15527, sequence (Q15527 whole entry, looked up): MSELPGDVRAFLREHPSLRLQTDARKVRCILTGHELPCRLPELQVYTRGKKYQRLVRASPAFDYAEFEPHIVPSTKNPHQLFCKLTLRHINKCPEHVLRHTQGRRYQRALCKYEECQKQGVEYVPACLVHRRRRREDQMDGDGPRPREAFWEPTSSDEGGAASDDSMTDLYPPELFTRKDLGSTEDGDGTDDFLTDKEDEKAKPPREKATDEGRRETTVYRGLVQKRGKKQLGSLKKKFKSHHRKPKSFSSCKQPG
UniProt Q8N0X7, sequence (Q8N0X7 whole entry, looked up): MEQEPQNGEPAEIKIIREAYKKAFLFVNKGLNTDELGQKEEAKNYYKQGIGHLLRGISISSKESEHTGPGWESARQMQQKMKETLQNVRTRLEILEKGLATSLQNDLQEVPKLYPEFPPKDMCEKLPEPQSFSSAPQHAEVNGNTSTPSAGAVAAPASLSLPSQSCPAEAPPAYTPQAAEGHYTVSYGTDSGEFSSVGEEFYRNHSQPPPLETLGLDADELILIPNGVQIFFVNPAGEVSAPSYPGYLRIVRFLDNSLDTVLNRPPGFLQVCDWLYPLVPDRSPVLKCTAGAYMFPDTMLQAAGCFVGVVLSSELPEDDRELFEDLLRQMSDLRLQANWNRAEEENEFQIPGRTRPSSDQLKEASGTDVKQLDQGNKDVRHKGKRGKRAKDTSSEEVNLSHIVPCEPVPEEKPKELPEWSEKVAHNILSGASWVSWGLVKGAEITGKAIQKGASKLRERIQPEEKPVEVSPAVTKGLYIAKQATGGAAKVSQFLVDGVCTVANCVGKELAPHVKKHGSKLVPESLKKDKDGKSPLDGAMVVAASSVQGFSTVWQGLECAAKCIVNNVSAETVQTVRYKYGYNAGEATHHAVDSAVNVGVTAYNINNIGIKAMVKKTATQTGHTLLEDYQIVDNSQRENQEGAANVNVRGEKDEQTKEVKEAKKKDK
UniProt O75663, sequence (O75663 whole entry, looked up): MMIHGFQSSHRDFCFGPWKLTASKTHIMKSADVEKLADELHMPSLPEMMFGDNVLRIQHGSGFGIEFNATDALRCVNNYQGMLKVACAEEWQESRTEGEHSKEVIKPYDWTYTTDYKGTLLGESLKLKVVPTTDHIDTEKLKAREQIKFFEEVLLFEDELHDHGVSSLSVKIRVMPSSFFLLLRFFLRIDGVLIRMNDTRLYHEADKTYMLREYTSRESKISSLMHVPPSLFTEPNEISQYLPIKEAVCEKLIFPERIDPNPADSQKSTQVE
UniProt Q96CW6, sequence (Q96CW6 whole entry, looked up): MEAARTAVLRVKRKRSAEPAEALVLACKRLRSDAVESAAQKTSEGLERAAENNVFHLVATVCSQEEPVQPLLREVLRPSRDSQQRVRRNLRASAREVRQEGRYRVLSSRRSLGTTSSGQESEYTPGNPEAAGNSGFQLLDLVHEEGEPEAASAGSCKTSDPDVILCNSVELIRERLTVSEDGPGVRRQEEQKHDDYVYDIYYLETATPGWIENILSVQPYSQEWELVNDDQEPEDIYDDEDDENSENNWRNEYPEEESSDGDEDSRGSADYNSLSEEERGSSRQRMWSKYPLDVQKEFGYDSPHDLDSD

What does the source list for STIM1 (UniProt Q13586)?
log2 fold change [1]: 0.014; log2 fold change [2]: 0.003; log2 fold change [3]: 0.028; log2 fold change [4]: 0.045; log2 fold change [5]: -0.066; log2 fold change [6]: -0.006; log2 fold change [7]: 0.034; log2 fold change [8]: -0.015; log2 fold change [9]: 0.009; log2 fold change [10]: 0.008

With SLC7A6OS (UniProt Q96CW6) as the target, how does the log2 fold change [1] read?
Its log2 fold change is -0.065.

And the log2 fold change [2]?
Its log2 fold change is -0.033.

What about the log2 fold change [3] of the same target?
The log2 fold change was -0.042.

What about the log2 fold change [4] of the same target?
The log2 fold change was -0.075.

What about the log2 fold change [5] of the same target?
The log2 fold change was -0.031.

And the log2 fold change [6]?
Its log2 fold change is -0.015.

What about the log2 fold change [7] of the same target?
The log2 fold change was 0.013.

And the log2 fold change [8]?
Its log2 fold change is -0.025.

What about the log2 fold change [9] of the same target?
The log2 fold change was 0.017.

What about the log2 fold change [10] of the same target?
The log2 fold change was 0.01.

How did the log2 fold change [1] turn out when TIPRL (UniProt O75663) was run?
Its log2 fold change is 0.011.

What about the log2 fold change [2] of the same target?
Its log2 fold change is -0.017.

And the log2 fold change [3]?
Its log2 fold change is 0.007.

And the log2 fold change [4]?
The log2 fold change was 0.013.

What about the log2 fold change [5] of the same target?
Its log2 fold change is -0.05.

What about the log2 fold change [6] of the same target?
The log2 fold change was 0.022.

What about the log2 fold change [7] of the same target?
The log2 fold change was 0.046.

What about the log2 fold change [8] of the same target?
The log2 fold change was 0.02.

What about the log2 fold change [9] of the same target?
Its log2 fold change is 0.032.

What about the log2 fold change [10] of the same target?
The log2 fold change was -0.007.

With STK39 (UniProt Q9UEW8) as the target, how does the log2 fold change [1] read?
Its log2 fold change is -0.049.

What about the log2 fold change [2] of the same target?
Its log2 fold change is 0.006.

What about the log2 fold change [3] of the same target?
Its log2 fold change is -0.016.

And the log2 fold change [4]?
Its log2 fold change is 0.033.

And the log2 fold change [5]?
The log2 fold change was 0.018.

And the log2 fold change [6]?
The log2 fold change was 0.015.

What about the log2 fold change [7] of the same target?
Its log2 fold change is 0.032.

And the log2 fold change [8]?
Its log2 fold change is 0.053.

And the log2 fold change [9]?
The log2 fold change was 0.033.

What about the log2 fold change [10] of the same target?
Its log2 fold change is 0.033.

Which log2 fold change [1] does the source give for SPTBN4 (UniProt Q9H254) here?
Its log2 fold change is -0.013.

And the log2 fold change [2]?
The log2 fold change was -0.037.

And the log2 fold change [3]?
Its log2 fold change is 0.144.

And the log2 fold change [4]?
Its log2 fold change is 0.025.

What about the log2 fold change [5] of the same target?
The log2 fold change was 0.039.

What about the log2 fold change [6] of the same target?
Its log2 fold change is -0.027.

And the log2 fold change [7]?
Its log2 fold change is -0.036.

And the log2 fold change [8]?
The log2 fold change was -0.12.

And the log2 fold change [9]?
Its log2 fold change is 0.112.

And the log2 fold change [10]?
The log2 fold change was -0.013.

How did the log2 fold change [1] turn out when SPART (UniProt Q8N0X7) was run?
Its log2 fold change is 0.007.

What about the log2 fold change [2] of the same target?
Its log2 fold change is -0.027.

And the log2 fold change [3]?
The log2 fold change was 0.055.

And the log2 fold change [4]?
Its log2 fold change is -0.014.

What about the log2 fold change [5] of the same target?
Its log2 fold change is 0.005.

And the log2 fold change [6]?
The log2 fold change was -0.046.

And the log2 fold change [7]?
The log2 fold change was 0.088.

And the log2 fold change [8]?
Its log2 fold change is -0.025.

And the log2 fold change [9]?
Its log2 fold change is 0.001.

What about the log2 fold change [10] of the same target?
Its log2 fold change is 0.037.

SPECC1 (UniProt Q5M775) was tested. Which log2 fold change [1] did it give?
Its log2 fold change is -0.028.

And the log2 fold change [2]?
The log2 fold change was -0.015.

And the log2 fold change [3]?
Its log2 fold change is 0.094.

What about the log2 fold change [4] of the same target?
Its log2 fold change is -0.063.

And the log2 fold change [5]?
Its log2 fold change is -0.08.

And the log2 fold change [6]?
Its log2 fold change is -0.094.

And the log2 fold change [7]?
Its log2 fold change is -0.06.

And the log2 fold change [8]?
The log2 fold change was -0.102.

And the log2 fold change [9]?
Its log2 fold change is 0.035.

What about the log2 fold change [10] of the same target?
The log2 fold change was 0.062.

TECR (UniProt Q9NZ01) was tested. Which log2 fold change [1] did it give?
The log2 fold change was -0.017.

And the log2 fold change [2]?
Its log2 fold change is -0.034.

And the log2 fold change [3]?
The log2 fold change was 0.031.

And the log2 fold change [4]?
The log2 fold change was 0.069.

And the log2 fold change [5]?
Its log2 fold change is -0.043.

And the log2 fold change [6]?
The log2 fold change was 0.021.

What about the log2 fold change [7] of the same target?
Its log2 fold change is 0.113.

And the log2 fold change [8]?
The log2 fold change was -0.084.

And the log2 fold change [9]?
The log2 fold change was 0.011.

And the log2 fold change [10]?
The log2 fold change was 0.007.

Which results are given for SSX2 (UniProt Q16385)?
log2 fold change [1]: 0.021; log2 fold change [2]: -0.013; log2 fold change [3]: 0.011; log2 fold change [4]: 0.073; log2 fold change [5]: -0.254 (active); log2 fold change [6]: 0.046; log2 fold change [7]: 0.035; log2 fold change [8]: -0.016; log2 fold change [9]: -0.099; log2 fold change [10]: 0.018

What does the source list for TCERG1 (UniProt O14776)?
log2 fold change [1]: 0.061; log2 fold change [2]: -0.147; log2 fold change [3]: 0.08; log2 fold change [4]: 0.077; log2 fold change [5]: -0.144; log2 fold change [6]: 0.118; log2 fold change [7]: 0.135; log2 fold change [8]: -0.006; log2 fold change [9]: 0.146; log2 fold change [10]: 0.107

What does the source list for SMAD2 (UniProt Q15796)?
log2 fold change [1]: 0.036; log2 fold change [2]: -0.034; log2 fold change [3]: 0.01; log2 fold change [4]: 0.052; log2 fold change [5]: -0.382; log2 fold change [6]: -0.016; log2 fold change [7]: 0.04; log2 fold change [8]: -0.027; log2 fold change [9]: 0.047; log2 fold change [10]: 0.047

For SURF2 (UniProt Q15527), which log2 fold change [1] is on record?
The log2 fold change was 0.022.

And the log2 fold change [2]?
The log2 fold change was -0.007.

And the log2 fold change [3]?
The log2 fold change was 0.035.

What about the log2 fold change [4] of the same target?
Its log2 fold change is -0.027.

What about the log2 fold change [5] of the same target?
Its log2 fold change is 0.033.

And the log2 fold change [6]?
Its log2 fold change is -0.037.

What about the log2 fold change [7] of the same target?
The log2 fold change was -0.002.

What about the log2 fold change [8] of the same target?
Its log2 fold change is -0.029.

What about the log2 fold change [9] of the same target?
The log2 fold change was 0.013.

What about the log2 fold change [10] of the same target?
Its log2 fold change is 0.035.

For TK1 (UniProt P04183), which log2 fold change [1] is on record?
Its log2 fold change is -0.035.

And the log2 fold change [2]?
Its log2 fold change is 0.001.

And the log2 fold change [3]?
The log2 fold change was 0.01.

What about the log2 fold change [4] of the same target?
Its log2 fold change is -0.004.

What about the log2 fold change [5] of the same target?
Its log2 fold change is 0.014.

What about the log2 fold change [6] of the same target?
The log2 fold change was 0.003.

What about the log2 fold change [7] of the same target?
The log2 fold change was -0.012.

What about the log2 fold change [8] of the same target?
Its log2 fold change is -0.095.

What about the log2 fold change [9] of the same target?
The log2 fold change was 0.011.

What about the log2 fold change [10] of the same target?
Its log2 fold change is 0.011.

What does the source list for SLC38A7 (UniProt Q9NVC3)?
log2 fold change [1]: 0.092; log2 fold change [2]: 0.009; log2 fold change [3]: 0; log2 fold change [4]: 0.094; log2 fold change [5]: -0.04; log2 fold change [6]: 0.042; log2 fold change [7]: 0.012; log2 fold change [8]: -0.002; log2 fold change [9]: 0.008; log2 fold change [10]: -0.012

How did the log2 fold change [1] turn out when SMC5 (UniProt Q8IY18) was run?
The log2 fold change was -0.038.

What about the log2 fold change [2] of the same target?
Its log2 fold change is -0.067.

What about the log2 fold change [3] of the same target?
Its log2 fold change is -0.017.

And the log2 fold change [4]?
Its log2 fold change is -0.032.

And the log2 fold change [5]?
Its log2 fold change is -0.014.

What about the log2 fold change [6] of the same target?
The log2 fold change was 0.043.

What about the log2 fold change [7] of the same target?
Its log2 fold change is -0.033.

And the log2 fold change [8]?
Its log2 fold change is -0.02.

And the log2 fold change [9]?
Its log2 fold change is -0.033.

And the log2 fold change [10]?
Its log2 fold change is -0.048.
